Experimental data from PubChem BioAssay (EPA / NIEHS).
Activity calls are given as the source filed them. How the source made its calls: active means hit-call score of the fitted dose curve at least 0.9, where 1 is the maximum; inactive means score below 0.9.

Columns and labels:
[1] = read-out: Macrophage colony-stimulating factor (MCSF), CSF1 (gene 1435); test: BSK_hDFCGF_MCSF: BioMAP Diversity Plus: hDFCGF Assay for Macrophage colony-stimulating factor (MCSF) Biomarker Activity (AID 2283060); conditions: primary human foreskin fibroblasts; actives raise or lower the signal
How it was run: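 Human foreskin primary fibroblasts were treated with test chemical for 24 h, and M-CSF was then measured by ELISA. Data were fitted bidirectionally against DMSO as the negative control and activity baseline.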

[2] = BSK_hDFCGF_SRB: Viability Assessment in the BioMAP Diversity Plus: hDFCGF Assay (AID 2283061); conditions: primary human foreskin fibroblasts;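 further: cells exposed to compound for 24 h before the read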
How it was run: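 Human foreskin primary fibroblasts were treated with compound and assessed 24 h after dosing. Total protein was measured by sulforhodamine B staining (0.1% SRB after 10% TCA fixation, 560 nm read) as a cytotoxicity marker, with bidirectional fitting against DMSO baseline.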

[3] = read-out: TIMP metallopeptidase inhibitor 1 (TIMP1), TIMP1 (gene 7076); test: BSK_hDFCGF_TIMP1: BioMAP Diversity Plus: hDFCGF Assay for TIMP metallopeptidase inhibitor 1 (TIMP1) Biomarker Activity (AID 2283062); conditions: primary human foreskin fibroblasts; actives raise or lower the signal
How it was run: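 Primary human foreskin fibroblasts in the hDFCGF system were dosed with compound for 24 h, then TIMP-1 was measured by ELISA. Activity was fitted bidirectionally relative to DMSO control; parallel SRB staining assessed cytotoxicity.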

[4] = read-out: Monokine induced gamma interferon (MIG), CXCL9 (gene 4283); test: BSK_hDFCGF_MIG: BioMAP Diversity Plus: hDFCGF Assay for Monokine induced gamma interferon (MIG) Biomarker Activity (AID 2283063); conditions: primary human foreskin fibroblasts; actives raise or lower the signal
How it was run: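 ELISA read-out of MIG from primary human dermal fibroblasts 24 h post-dosing. Gain or loss of signal fitted bidirectionally, DMSO as baseline.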

[5] = read-out: Matrix Metallopeptidase 1 (MMP1), MMP1 (gene 4312); test: BSK_hDFCGF_MMP1: BioMAP Diversity Plus: hDFCGF Assay for Matrix Metallopeptidase 1 (MMP1) Biomarker Activity (AID 2283064); conditions: primary human foreskin fibroblasts; actives raise or lower the signal
How it was run: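 Primary human foreskin fibroblasts exposed to chemicals for 24 h; MMP1 measured by ELISA. Cytotoxicity tracked by SRB staining in parallel cultures; bidirectional fit relative to DMSO.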

[6] = read-out: Vascular cell adhesion molecule 1 (VCAM1), VCAM1 (gene 7412); test: BSK_hDFCGF_VCAM1: BioMAP Diversity Plus: hDFCGF Assay for Vascular cell adhesion molecule 1 (VCAM1) Biomarker Activity (AID 2283065); conditions: primary human foreskin fibroblasts; actives raise or lower the signal;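 on AC50: VCAM-1 protein level quantified by ELISA after 24 h chemical exposure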
How it was run: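 Primary human foreskin fibroblasts (hDFCGF system) were dosed with chemical and VCAM-1 was measured by ELISA 24 h later. Bidirectional curve fitting used DMSO as negative control and activity baseline.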

[7] = read-out: Plasminogen activator inhibitor-1 (PAI1), SERPINE1 (gene 5054); test: BSK_hDFCGF_PAI1: BioMAP Diversity Plus: hDFCGF Assay for Plasminogen activator inhibitor-1 (PAI1) Biomarker Activity (AID 2283066); conditions: primary human foreskin fibroblasts; actives raise or lower the signal
How it was run: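 Primary dermal fibroblasts (human foreskin), hDFCGF system; compound 24 h; PAI-1 by ELISA; bidirectional fit vs DMSO control.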

[8] = read-out: Intercellular Adhesion Molecule 1 (ICAM1), ICAM1 (gene 3383); test: BSK_KF3CT_ICAM1: BioMAP Diversity Plus: KF3CT Assay for Intercellular Adhesion Molecule 1 (ICAM1) Biomarker Activity (AID 2283067); conditions: primary human keratinocytes with fibroblasts; actives raise or lower the signal
How it was run: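 Human keratinocyte plus foreskin fibroblast primary co-culture was exposed to chemical for 24 h. ICAM-1 was then quantified by ELISA, and the data were fit bidirectionally against DMSO as the negative control and baseline.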

[9] = read-out: Interferon-gamma inducible Protein 10 (IP10), CXCL10 (gene 3627); test: BSK_KF3CT_IP10: BioMAP Diversity Plus: KF3CT Assay for Interferon-gamma inducible Protein 10 (IP10) Biomarker Activity (AID 2283068); conditions: primary human keratinocytes with fibroblasts; actives raise or lower the signal
How it was run: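 In a primary skin co-culture of keratinocytes and fibroblasts, IP-10 is quantified by ELISA at 24 h after dosing. SRB staining of parallel wells monitors overt toxicity. Curves are fitted both directions against DMSO.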

[10] = BSK_KF3CT_SRB: Viability Assessment in the BioMAP Diversity Plus: KF3CT Assay (AID 2283069); conditions: primary human keratinocytes with fibroblasts;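 further: fitted for both signal gain and loss against DMSO baseline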
How it was run: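 Human keratinocyte and foreskin fibroblast co-culture exposed to chemical for 24 h. Total protein measured in parallel cultures by 0.1% sulforhodamine B staining after 10% TCA fixation, read at 560 nm; bidirectional fit relative to DMSO.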

Measured: AC50

COP(=O)(OC)OC=C(Cl)Cl
inactive: all assays above

O=[N+]([O-])c1c(Cl)c(Cl)c(Cl)c(Cl)c1Cl
active: [1] 18 µM | [2] 31 µM | [4] 29.3 µM | [5] 0.255 µM | [6] 20 µM | [7] 28.8 µM | [9] 17.6 µM | [10] 25.3 µM
inactive: [3] | [8]

OCCOc1ccccc1
inactive: all assays above

O=S1OCC2C(CO1)C1(Cl)C(Cl)=C(Cl)C2(Cl)C1(Cl)Cl (centres undefined)
active: [1] 24.2 µM | [2] 26.7 µM | [3] 32 µM | [4] 37.6 µM | [5] 36.7 µM | [6] 33.5 µM | [8] 31.9 µM | [9] 29.9 µM | [10] 29.5 µM

CCCN(CCOc1c(Cl)cc(Cl)cc1Cl)C(=O)n1ccnc1
active: [1] 23.8 µM | [2] 16 µM | [7] 23.9 µM
inactive: all other assays above

CN1CSC(=S)N(C)C1
active: [1] 10.6 µM | [4] 14.1 µM | [6] 9.28 µM | [7] 24.2 µM
inactive: all other assays above

ClC1C(Cl)C(Cl)C(Cl)C(Cl)C1Cl (centres undefined)
inactive: all assays above

Clc1ccccc1-c1nnc(-c2ccccc2Cl)nn1
inactive: all assays above

O=[N+]([O-])/N=C1\NCCN1Cc1ccc(Cl)nc1
inactive: all assays above

CNC(=O)CSP(=S)(OC)OC
inactive: all assays above

CCC(C)(NC(=O)c1cc(Cl)c(C)c(Cl)c1)C(=O)CCl (centres undefined)
active: [1] 3.56 µM | [2] 7.6 µM | [3] 34.3 µM | [4] 6.77 µM | [5] 30.4 µM | [6] 5.49 µM | [7] 8.04 µM | [8] 16.5 µM | [9] 10.8 µM | [10] 31.8 µM

Cc1[nH]c(=O)n(C(C)(C)C)c(=O)c1Cl
inactive: all assays above

COP(=S)(OC)Oc1ccc(SC)c(C)c1
active: [5] 9.5 µM
inactive: all other assays above

[2H]C1([2H])[n+]2ccccc2-c2cccc[n+]2C1([2H])[2H]
active: [5] 3.17 µM | [9] 4.43 µM
inactive: all other assays above

CCc1ccc(C(=O)NN(C(=O)c2cc(C)cc(C)c2)C(C)(C)C)cc1
inactive: all assays above

CCS(=O)(=O)c1cccnc1S(=O)(=O)NC(=O)Nc1nc(OC)cc(OC)n1
active: [9] 0.266 µM
inactive: all other assays above

CC[C@H](C)[C@H]1O[C@]2(C=C[C@@H]1C)C[C@@H]1C[C@@H](C/C=C(\C)[C@@H](O[C@H]3C[C@H](OC)[C@@H](O[C@H]4C[C@H](OC)[C@@H](O)[C@H](C)O4)[C@H](C)O3)[C@@H](C)/C=C/C=C3\CO[C@@H]4[C@H](O)C(C)=C[C@@H](C(=O)O1)[C@]34O)O2 (tested in a mixture with another compound)
active: [1] 8.11 µM | [2] 6.68 µM | [3] 9.96 µM | [4] 12.9 µM | [5] 9.79 µM | [6] 9.78 µM | [7] 6.95 µM | [8] 14.1 µM | [9] 12.5 µM | [10] 14.1 µM

CCOCN(C(=O)CCl)c1c(C)cccc1CC
active: [1] 9.55 µM | [4] 22.8 µM | [5] 5.13 µM | [6] 3.54 µM | [7] 21.8 µM | [9] 23.6 µM
inactive: [2] | [3] | [8] | [10]

O=C(O)COc1ccc(Cl)cc1Cl
inactive: all assays above

COP(=S)(OC)Oc1ccc([N+](=O)[O-])cc1
active: [1] 11.1 µM | [3] 5.75 µM | [7] 6.41 µM | [9] 9.18 µM
inactive: all other assays above
